The source of these data is ChEMBL document CHEMBL2218924, “A broad activity screen in support of a chemogenomic map for kinase signalling research and drug discovery” (Biochem J, 2013).

The target in experiment [1] is T1, Ephrin type-A receptor 3 (Homo sapiens) (UniProt P29320).
T1 sequence (whole entry): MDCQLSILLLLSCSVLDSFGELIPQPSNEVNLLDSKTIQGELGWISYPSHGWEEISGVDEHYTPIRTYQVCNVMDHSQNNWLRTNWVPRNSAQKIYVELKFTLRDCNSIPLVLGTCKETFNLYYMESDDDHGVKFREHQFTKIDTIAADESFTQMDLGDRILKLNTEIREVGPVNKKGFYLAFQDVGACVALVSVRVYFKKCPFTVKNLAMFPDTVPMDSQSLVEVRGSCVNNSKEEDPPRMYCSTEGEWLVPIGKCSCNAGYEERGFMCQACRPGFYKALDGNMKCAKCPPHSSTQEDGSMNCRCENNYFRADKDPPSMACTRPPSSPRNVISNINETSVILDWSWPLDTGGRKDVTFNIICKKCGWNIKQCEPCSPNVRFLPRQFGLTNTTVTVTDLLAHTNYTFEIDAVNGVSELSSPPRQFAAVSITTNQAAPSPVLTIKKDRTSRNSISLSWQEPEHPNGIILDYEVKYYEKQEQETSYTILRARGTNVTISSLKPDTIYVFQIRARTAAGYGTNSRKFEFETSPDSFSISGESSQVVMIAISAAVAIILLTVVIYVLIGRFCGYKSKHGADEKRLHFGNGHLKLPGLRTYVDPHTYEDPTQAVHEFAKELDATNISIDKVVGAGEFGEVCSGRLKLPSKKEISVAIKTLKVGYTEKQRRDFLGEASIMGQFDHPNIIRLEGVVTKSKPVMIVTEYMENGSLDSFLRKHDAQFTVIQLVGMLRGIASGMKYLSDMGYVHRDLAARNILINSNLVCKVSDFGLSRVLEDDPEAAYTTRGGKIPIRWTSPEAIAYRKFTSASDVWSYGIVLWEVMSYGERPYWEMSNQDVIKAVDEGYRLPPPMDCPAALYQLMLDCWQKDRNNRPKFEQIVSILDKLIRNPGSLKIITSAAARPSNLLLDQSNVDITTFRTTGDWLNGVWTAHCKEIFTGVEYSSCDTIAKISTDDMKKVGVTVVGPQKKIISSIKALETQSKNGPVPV
The conditions noted are these: at 10 µM.

Experiment [2] deals with Ephrin type-A receptor 4 (Homo sapiens) (UniProt P54764). The conditions noted are these: at 1 µM.
Sequence of Ephrin type-A receptor 4 (Homo sapiens) (P54764 whole entry): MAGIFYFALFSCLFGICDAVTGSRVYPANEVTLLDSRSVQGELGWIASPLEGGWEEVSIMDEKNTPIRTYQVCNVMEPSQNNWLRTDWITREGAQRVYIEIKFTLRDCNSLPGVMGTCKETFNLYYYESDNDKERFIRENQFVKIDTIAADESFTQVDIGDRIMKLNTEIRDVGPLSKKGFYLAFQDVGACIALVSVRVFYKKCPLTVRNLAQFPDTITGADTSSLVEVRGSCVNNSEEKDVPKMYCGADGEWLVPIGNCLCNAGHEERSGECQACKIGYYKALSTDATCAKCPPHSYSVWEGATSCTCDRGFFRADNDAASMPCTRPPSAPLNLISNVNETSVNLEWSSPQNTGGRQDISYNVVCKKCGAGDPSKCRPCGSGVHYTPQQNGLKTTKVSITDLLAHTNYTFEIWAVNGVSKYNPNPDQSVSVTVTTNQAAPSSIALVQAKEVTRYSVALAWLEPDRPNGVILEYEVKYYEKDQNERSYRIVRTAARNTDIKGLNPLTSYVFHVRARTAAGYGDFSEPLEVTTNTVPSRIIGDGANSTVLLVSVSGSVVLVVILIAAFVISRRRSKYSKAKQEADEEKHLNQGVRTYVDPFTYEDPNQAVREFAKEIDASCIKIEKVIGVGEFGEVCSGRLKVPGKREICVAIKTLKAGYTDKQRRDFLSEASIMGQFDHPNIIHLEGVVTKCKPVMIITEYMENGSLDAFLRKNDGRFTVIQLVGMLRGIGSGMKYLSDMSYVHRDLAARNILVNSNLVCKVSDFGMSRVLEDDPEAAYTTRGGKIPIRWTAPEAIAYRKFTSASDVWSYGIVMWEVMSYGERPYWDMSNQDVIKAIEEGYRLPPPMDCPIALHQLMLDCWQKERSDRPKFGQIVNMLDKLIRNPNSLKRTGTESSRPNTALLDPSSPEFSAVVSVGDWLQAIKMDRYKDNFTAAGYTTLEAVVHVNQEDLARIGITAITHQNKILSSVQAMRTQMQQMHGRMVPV
Experiment [3] has the same target. The conditions noted are these: at 10 µM.
The target of experiment [4] is Ephrin type-A receptor 5 (Homo sapiens) (UniProt P54756). The following applies: at 1 µM.
Sequence of Ephrin type-A receptor 5 (Homo sapiens) (P54756 whole entry): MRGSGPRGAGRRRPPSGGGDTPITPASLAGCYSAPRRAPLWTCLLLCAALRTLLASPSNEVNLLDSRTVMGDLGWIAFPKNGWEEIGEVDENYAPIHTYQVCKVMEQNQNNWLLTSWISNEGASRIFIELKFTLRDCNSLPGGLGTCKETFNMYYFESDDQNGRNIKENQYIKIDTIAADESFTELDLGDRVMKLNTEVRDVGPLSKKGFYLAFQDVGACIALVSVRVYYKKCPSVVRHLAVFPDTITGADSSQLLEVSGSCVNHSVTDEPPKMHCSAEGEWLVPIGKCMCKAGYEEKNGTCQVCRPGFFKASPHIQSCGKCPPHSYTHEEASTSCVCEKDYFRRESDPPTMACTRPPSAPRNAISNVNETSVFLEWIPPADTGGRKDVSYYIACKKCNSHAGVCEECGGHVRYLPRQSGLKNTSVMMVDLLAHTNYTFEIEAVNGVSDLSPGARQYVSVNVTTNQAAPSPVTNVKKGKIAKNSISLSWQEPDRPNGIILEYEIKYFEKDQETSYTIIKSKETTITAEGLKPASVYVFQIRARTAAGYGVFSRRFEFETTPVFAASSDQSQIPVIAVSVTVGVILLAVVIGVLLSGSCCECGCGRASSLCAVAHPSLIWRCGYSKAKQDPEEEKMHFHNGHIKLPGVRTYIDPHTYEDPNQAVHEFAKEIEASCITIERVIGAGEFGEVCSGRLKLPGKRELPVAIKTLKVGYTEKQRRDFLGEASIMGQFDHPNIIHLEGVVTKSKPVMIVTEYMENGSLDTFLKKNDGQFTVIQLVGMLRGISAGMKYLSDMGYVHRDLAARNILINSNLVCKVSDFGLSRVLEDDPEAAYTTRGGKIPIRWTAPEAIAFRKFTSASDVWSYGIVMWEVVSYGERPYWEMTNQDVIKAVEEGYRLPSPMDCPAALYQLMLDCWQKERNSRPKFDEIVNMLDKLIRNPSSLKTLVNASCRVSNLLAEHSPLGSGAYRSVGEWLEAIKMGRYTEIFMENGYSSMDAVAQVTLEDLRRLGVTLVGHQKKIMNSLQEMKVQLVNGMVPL
For experiment [5] the target is unchanged. The conditions noted are these: at 10 µM.
For experiment [6], the target named is Ephrin type-A receptor 7 (Homo sapiens) (UniProt Q15375). The following applies: at 1 µM.
Sequence of Ephrin type-A receptor 7 (Homo sapiens) (Q15375 28-998 limits assumed): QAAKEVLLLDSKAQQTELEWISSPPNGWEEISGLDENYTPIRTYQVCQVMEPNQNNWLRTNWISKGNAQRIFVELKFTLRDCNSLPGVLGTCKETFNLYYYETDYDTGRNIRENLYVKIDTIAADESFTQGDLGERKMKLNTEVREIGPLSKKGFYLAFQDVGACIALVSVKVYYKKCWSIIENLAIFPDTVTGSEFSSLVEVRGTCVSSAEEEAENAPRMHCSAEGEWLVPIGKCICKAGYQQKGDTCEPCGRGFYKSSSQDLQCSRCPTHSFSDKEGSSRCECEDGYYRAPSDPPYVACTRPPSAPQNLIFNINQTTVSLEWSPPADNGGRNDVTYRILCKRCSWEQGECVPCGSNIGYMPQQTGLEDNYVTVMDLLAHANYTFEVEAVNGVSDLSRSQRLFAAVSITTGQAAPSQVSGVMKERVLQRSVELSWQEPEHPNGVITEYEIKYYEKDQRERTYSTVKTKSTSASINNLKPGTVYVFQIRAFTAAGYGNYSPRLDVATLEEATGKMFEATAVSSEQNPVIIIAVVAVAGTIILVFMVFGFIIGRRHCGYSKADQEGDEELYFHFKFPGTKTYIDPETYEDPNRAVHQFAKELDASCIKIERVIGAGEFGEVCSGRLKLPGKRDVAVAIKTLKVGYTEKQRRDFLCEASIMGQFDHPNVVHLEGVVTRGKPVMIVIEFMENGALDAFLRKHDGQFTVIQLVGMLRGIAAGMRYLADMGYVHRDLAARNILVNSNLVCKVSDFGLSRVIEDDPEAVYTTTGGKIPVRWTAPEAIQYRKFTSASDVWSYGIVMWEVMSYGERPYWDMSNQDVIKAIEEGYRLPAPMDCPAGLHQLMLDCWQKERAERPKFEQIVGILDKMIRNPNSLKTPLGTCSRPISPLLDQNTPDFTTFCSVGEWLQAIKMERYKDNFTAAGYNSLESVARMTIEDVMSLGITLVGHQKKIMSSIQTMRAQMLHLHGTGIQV
Experiment [7] shares this target. The conditions noted are these: at 10 µM.
Experiment [8] deals with T2, Ephrin type-A receptor 8 (Homo sapiens) (UniProt P29322).
T2 sequence (whole entry): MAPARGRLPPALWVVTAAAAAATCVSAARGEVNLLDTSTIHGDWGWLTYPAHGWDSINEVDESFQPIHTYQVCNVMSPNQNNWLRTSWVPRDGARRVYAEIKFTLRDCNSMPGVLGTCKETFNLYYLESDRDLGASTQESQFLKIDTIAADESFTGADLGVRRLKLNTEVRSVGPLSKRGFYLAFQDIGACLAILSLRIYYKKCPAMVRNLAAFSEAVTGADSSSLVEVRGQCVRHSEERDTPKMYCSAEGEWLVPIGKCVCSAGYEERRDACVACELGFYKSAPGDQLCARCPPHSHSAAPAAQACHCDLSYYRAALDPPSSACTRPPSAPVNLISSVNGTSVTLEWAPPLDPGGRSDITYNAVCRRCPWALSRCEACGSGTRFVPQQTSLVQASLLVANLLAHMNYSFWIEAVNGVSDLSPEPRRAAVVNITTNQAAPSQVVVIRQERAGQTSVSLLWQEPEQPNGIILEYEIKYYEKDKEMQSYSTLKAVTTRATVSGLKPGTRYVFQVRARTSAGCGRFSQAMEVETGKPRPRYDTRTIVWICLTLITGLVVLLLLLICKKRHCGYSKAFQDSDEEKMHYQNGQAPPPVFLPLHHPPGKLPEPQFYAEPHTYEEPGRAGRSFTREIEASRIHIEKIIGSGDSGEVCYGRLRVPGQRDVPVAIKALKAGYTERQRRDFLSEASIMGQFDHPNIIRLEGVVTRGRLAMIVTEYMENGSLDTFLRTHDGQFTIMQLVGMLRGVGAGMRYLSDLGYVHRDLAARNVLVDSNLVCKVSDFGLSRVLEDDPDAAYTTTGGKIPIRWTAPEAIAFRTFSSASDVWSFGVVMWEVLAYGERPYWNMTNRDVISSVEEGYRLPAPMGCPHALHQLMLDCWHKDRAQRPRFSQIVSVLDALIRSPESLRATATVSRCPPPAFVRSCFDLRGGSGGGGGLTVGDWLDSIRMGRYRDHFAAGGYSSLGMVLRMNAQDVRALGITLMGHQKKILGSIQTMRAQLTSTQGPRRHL
The following applies: at 1 µM.

The target in experiment [9] is T2, Ephrin type-A receptor 8 (Homo sapiens). The conditions noted are these: at 10 µM.
Experiment [10] concerns the target T3, Ephrin type-B receptor 1 (Homo sapiens) (UniProt P54762).
T3 sequence (whole entry): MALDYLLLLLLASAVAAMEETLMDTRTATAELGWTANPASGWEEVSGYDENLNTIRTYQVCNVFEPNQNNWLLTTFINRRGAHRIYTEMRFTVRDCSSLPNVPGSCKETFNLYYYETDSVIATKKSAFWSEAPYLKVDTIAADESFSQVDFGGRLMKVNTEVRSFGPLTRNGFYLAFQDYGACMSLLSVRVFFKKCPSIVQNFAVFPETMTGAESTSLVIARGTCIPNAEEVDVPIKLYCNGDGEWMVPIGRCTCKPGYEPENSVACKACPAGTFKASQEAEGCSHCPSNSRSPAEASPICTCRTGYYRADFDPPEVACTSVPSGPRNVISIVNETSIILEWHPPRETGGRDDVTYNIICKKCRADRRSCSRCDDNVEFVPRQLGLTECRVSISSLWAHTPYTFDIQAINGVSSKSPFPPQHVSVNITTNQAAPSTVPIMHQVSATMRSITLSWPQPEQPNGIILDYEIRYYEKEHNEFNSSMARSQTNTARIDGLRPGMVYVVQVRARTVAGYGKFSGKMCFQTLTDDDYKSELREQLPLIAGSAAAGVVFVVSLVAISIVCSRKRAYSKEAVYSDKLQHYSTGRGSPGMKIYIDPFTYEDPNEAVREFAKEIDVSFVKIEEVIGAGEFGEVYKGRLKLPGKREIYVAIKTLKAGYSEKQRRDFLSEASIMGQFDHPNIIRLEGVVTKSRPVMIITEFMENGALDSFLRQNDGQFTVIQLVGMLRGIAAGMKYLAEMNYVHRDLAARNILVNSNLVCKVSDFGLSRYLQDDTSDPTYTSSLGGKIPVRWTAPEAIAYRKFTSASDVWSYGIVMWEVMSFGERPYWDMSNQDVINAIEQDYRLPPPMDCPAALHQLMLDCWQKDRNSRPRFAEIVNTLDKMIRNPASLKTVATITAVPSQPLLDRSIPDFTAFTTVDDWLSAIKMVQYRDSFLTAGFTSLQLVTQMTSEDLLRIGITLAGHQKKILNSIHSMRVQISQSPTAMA
The following applies: at 1 µM.

In general, residual activity refers to what remains of the control signal, in per cent. A lower residual activity goes with a large loss of activity.

SMILES strings stand for the structures.

Consider `CC(C)(C)n1nc(Cc2cccc3ccccc23)c2c(N)ncnc21`, for which the residual activity in [1] amounted to 8%; in experiment [2] it was 47%; in experiment [3], 5%; in experiment [4] it was 21%; in experiment [5] it was 5%; in experiment [6] it was 89%. Moreover, the residual activity in experiment [7] was 33%; in experiment [8], 33%; in experiment [9], 6%; in experiment [10], 13%.
